In PubChem BioAssay (EPA / NIEHS):
Inconclusive results are not listed. Active and inactive are the calls of the source. How the source made its calls, unless noted: active means hit-call score of the fitted dose curve at least 0.9, where 1 is the maximum; inactive means score below 0.9.

Assays:
[1] = read-out: solute carrier (SLCO1B1), SLCO1B1 (gene 10599); test: LTEA_HepaRG_SLCO1B1: Life Technologies and Expression Analysis (LTEA) Assay for solute carrier (SLCO1B1) using HepaRG (AID 2283530); details: mRNA level, 48 h; actives raise or lower the signal
Method in brief: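 Gain or loss of SLCO1B1 mRNA is fitted against the 0.5% DMSO vehicle in human HepaRG liver cells treated 48 h at up to 100 uM in half-log steps. Expression comes from qRT-PCR normalized to endogenous controls.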

[2] = read-out: sulfotransferase 2A1 (SULT2A1), SULT2A1 (gene 6822); test: LTEA_HepaRG_SULT2A1: Life Technologies and Expression Analysis (LTEA) Assay for sulfotransferase 2A1 (SULT2A1) using HepaRG (AID 2283531); details: mRNA level, 48 h; actives raise or lower the signal
Method in brief: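 Cells were plated and cultured 48 h, switched to serum-free induction medium, then dosed in duplicate for 48 h (8 concentrations, max 100 uM). RNA was isolated and SULT2A1 expression measured by qRT-PCR; gain or loss of signal fitted relative to DMSO.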

[3] = read-out: Transforming Growth Factor (TGFA), TGFA (gene 7039); test: LTEA_HepaRG_TGFA: Life Technologies and Expression Analysis (LTEA) Assay for Transforming Growth Factor (TGFA) using HepaRG (AID 2283532); details: mRNA level, 48 h; actives raise or lower the signal
Method in brief: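 HepaRG (human liver line), 48 h exposure, 8 conc. half-log down from 100 uM, 0.5% DMSO vehicle, duplicates; serum-free induction medium. TGFA mRNA by TaqMan qRT-PCR, ACTB/GAPDH/POLR2A normalization; gain/loss fit vs DMSO.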

[4] = read-out: Transforming Growth Factor (TGFB1), TGFB1 (gene 7040); test: LTEA_HepaRG_TGFB1: Life Technologies and Expression Analysis (LTEA) Assay for Transforming Growth Factor (TGFB1) Transporter using HepaRG (AID 2283533); details: mRNA level, 48 h; actives raise or lower the signal
Method in brief: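 Expression change of TGFB1 in human HepaRG cells is measured after a 48 h chemical exposure, up to 100 uM in 0.5% DMSO vehicle. Curves are fitted in both directions relative to the DMSO baseline.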

[5] = read-out: TIMP1, TIMP1 (gene 7076); test: LTEA_HepaRG_TIMP1: Life Technologies and Expression Analysis (LTEA) Assay for TIMP1 using HepaRG (AID 2283534); details: mRNA level, 48 h; actives raise or lower the signal
Method in brief: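 We dosed human liver HepaRG cultures for 48 hours with up to 100 uM test chemical and measured TIMP1 expression by qRT-PCR. Activity in either direction is fitted relative to the 0.5% DMSO vehicle.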

[6] = read-out: Tumor necrosis factor receptor 1 (TNFRSF1A), TNFRSF1A (gene 7132); test: LTEA_HepaRG_TNFRSF1A: Life Technologies and Expression Analysis (LTEA) Assay for Tumor necrosis factor receptor 1 (TNFRSF1A) using HepaRG (AID 2283535); details: mRNA level, 48 h; actives raise or lower the signal
Method in brief: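 Expression of TNFRSF1A in human HepaRG liver cells was measured by qRT-PCR 48 h after chemical dosing (maximum 100 uM). Bidirectional curve fitting used 0.5% DMSO as baseline.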

[7] = read-out: Thyroid Hormone Responsive (THRSP), THRSP (gene 7069); test: LTEA_HepaRG_THRSP: Life Technologies and Expression Analysis (LTEA) Assay for Thyroid Hormone Responsive (THRSP) using HepaRG (AID 2283536); details: mRNA level, 48 h; actives raise or lower the signal
Method in brief: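 mRNA induction or loss relative to 0.5% DMSO vehicle was fitted bidirectionally across an eight-point curve whose highest exposure was 100 uM. Human HepaRG liver cells received chemicals in duplicate over 48 h before RNA extraction.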

[8] = read-out: Cellular tumor antigen p53 (Homo sapiens) (UniProt P04637); test: LTEA_HepaRG_TP53: Life Technologies and Expression Analysis (LTEA) Assay for Tumor Protein P53 (TP53) using HepaRG (AID 2283537); details: mRNA level, 48 h; actives raise or lower the signal
Method in brief: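 Read-out is TP53 transcript level by microfluidic qRT-PCR, normalised to three housekeeping genes and fitted bidirectionally against DMSO. Human HepaRG cells received compounds for 48 h, highest concentration 100 uM.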

[9] = read-out: UDP glucuronosyltransferase (UGT1A1), UGT1A1 (gene 54658); test: LTEA_HepaRG_UGT1A1: Life Technologies and Expression Analysis (LTEA) Assay for UDP glucuronosyltransferase (UGT1A1) using HepaRG (AID 2283538); details: mRNA level, 48 h; actives raise or lower the signal
Method in brief: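 Readout is UGT1A1 transcript level by qRT-PCR, normalized to three housekeeping genes, after 48 h chemical treatment of HepaRG cells. Concentrations ran from 100 uM down in half-log steps with 0.5% DMSO, and gain or loss relative to DMSO was fitted.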

[10] = read-out: UDP glucuronosyltransferase (UGT1A6), UGT1A6 (gene 54578); test: LTEA_HepaRG_UGT1A6: Life Technologies and Expression Analysis (LTEA) Assay for UDP glucuronosyltransferase (UGT1A6) using HepaRG (AID 2283539); details: mRNA level, 48 h; actives raise or lower the signal
Method in brief: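 Endpoint is UGT1A6 transcript induction or loss in a human liver cell line, quantified by TaqMan qRT-PCR 48 h after dosing. Concentrations ran from 100 uM downward in half-log steps in 0.5% DMSO; activity was fitted in both directions versus vehicle.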

[11] = read-out: X-box binding protein 1 (XBP1), XBP1 (gene 7494); test: LTEA_HepaRG_XBP1: Life Technologies and Expression Analysis (LTEA) Assay for X-box binding protein 1 (XBP1) using HepaRG (AID 2283540); details: mRNA level, 48 h; actives raise or lower the signal
Method in brief: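 Human HepaRG monolayers receive test chemical for 48 h across an eight-point half-log series starting at 100 uM. XBP1 mRNA gain or loss is scored against DMSO by qRT-PCR.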

[12] = LTEA_HepaRG_LDH_cytotoxicity: Cytotoxicity Assessment in the Life Technologies and Expression Analysis (LTEA) Assay (AID 2283563; active means hit-call score of the fitted dose curve at least 0.9, where 1 is the maximum;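 on AC50: LDH activity released into spent culture medium as a marker of cell death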)
Method in brief: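 Human HepaRG hepatic cells are treated with test chemicals for 48 h at up to 100 uM in 0.5% DMSO. Cytotoxicity is scored from medium LDH against the vehicle control.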

[13] = TOX21_p53_BLA_p2_viability: Viability Assessment in the Tox21 HCT-116 p53 Agonism Beta-lactamase Assay, Phase 2 (AID 2283591; active means hit-call score of the fitted dose curve at least 0.9, where 1 is the maximum;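 further: actives lower the ATP signal meaning cytotoxicity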)
Method in brief: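 Cytotoxicity readout: CellTiter-Glo ATP luminescence, 30 min at room temperature, after the beta-lactamase read. Cells were HCT116 exposed 16 h at 37C to compounds pin-transferred at 217-fold dilution from DMSO stocks.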

[14] = TOX21_p53_BLA_p3_viability: Viability Assessment in the Tox21 HCT-116 p53 Agonism Beta-lactamase Assay, Phase 3 (AID 2283593; active means hit-call score of the fitted dose curve at least 0.9, where 1 is the maximum;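 further: cells exposed to compound for 16 h before reading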)
Method in brief: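 Cellular ATP was quantified by CellTiter-Glo luminescence, read after 30 min at room temperature. Beforehand, HCT116 cells (4000/well) received compound 5 h post-seeding, 217-fold diluted from DMSO, then incubated 16 h at 37C.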

[15] = target: Cellular tumor antigen p53 (Homo sapiens) (UniProt P04637); test: TOX21_p53_BLA_p3_ratio: Tox21 HCT-116 p53 Agonism Beta-lactamase Assay, Ratio, Phase 3 (AID 2283596; active means hit-call score of the fitted dose curve at least 0.9, where 1 is the maximum)
Method in brief: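 HCT116 p53-bla cells (4000/well) given compound in DMSO (217-fold dilution) after 5 h, incubated 16 h at 37C. CCF4-AM substrate 2 h at room temperature; 460/530 nm emission ratio, gain fitted against DMSO.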

[16] = TOX21_p53_BLA_p4_viability: Viability Assessment in the Tox21 HCT-116 p53 Agonism Beta-lactamase Assay, Phase 4 (AID 2283597; active means hit-call score of the fitted dose curve at least 0.9, where 1 is the maximum;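 further: hits lower the luminescence signal meaning cytotoxicity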)
Method in brief: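 Compound exposure of HCT116 cells lasts 16 h at 37C, 5% CO2, with DMSO stocks diluted 217-fold. Cellular ATP is then quantified by CellTiter-Glo luminescence after 30 min at room temperature.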

[17] = target: Cellular tumor antigen p53 (Homo sapiens) (UniProt P04637); test: TOX21_p53_BLA_p5_ratio: Tox21 HCT-116 p53 Agonism Beta-lactamase Assay, Ratio, Phase 5 (AID 2283599; active means hit-call score of the fitted dose curve at least 0.9, where 1 is the maximum)
Method in brief: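 Beta-lactamase reporter ratio (blue 460 nm over green 530 nm, 405 nm excitation) after 2 h CCF4-AM loading, in HCT-116 cells exposed 16 h at 37 C to compounds pinned at 217-fold dilution. Increases relative to DMSO baseline scored.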

[18] = TOX21_p53_BLA_p5_viability: Viability Assessment in the Tox21 HCT-116 p53 Agonism Beta-lactamase Assay, Phase 5 (AID 2283600; active means hit-call score of the fitted dose curve at least 0.9, where 1 is the maximum)
Method in brief: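 Counter-readout for cytotoxicity: ATP-dependent luminescence from CellTiter-Glo, read in the beta-lactamase wells after 30 min at RT, following a 16 h compound exposure at 37C.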

[19] = target: Cellular tumor antigen p53 (Homo sapiens) (UniProt P04637); test: TOX21_p53_BLA_p2_ratio: Tox21 HCT-116 p53 Agonism Beta-lactamase Assay, Ratio, Phase 2 (AID 2283592; active means hit-call score of the fitted dose curve at least 0.9, where 1 is the maximum)
Method in brief: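 An inducible beta-lactamase reporter in HCT116 cells signals p53 pathway activation. After 16 h chemical exposure at 37C, cells load CCF4-AM substrate for 2 h at room temperature; activity is the cleaved/uncleaved emission ratio relative to DMSO.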

[20] = ATG_XTT_Cytotoxicity: Cytotoxicity Assessment in the Attagene TRANS-FACTORIAL HepG2 Assay (AID 2283584; active means hit-call score of the fitted dose curve at least 0.9, where 1 is the maximum)
Method in brief: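 Transfect HepG2 with GAL4-UAS reporter units, dose compound, incubate 24 h, then measure viable cell number by XTT. Fit concentration response against DMSO baseline.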

Measured: AC50

Sequence of Cellular tumor antigen p53 (Homo sapiens) (P04637 whole entry, looked up): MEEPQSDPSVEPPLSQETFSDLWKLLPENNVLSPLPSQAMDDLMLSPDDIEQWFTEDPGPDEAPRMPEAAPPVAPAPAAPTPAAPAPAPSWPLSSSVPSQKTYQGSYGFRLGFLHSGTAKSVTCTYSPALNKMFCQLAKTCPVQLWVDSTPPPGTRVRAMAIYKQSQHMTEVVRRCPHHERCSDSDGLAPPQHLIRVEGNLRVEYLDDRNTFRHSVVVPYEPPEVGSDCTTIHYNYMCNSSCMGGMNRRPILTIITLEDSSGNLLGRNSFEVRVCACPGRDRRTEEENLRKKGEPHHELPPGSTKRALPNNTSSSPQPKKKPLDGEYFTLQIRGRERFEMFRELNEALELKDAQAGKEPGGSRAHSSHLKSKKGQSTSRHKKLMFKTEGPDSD

Cn1c(-c2ccccc2)cc(-c2ccccc2)[n+]1C
active: [1] 18.6 µM | [2] 50 µM | [5] 82.9 µM | [6] 72.2 µM | [7] 50 µM | [8] 86.5 µM | [9] 39.9 µM | [10] 75.2 µM | [12] 66.1 µM
not listed: [19] | [20]
inactive: all other assays above

CC1(C)CON(Cc2ccccc2Cl)C1=O
active: [9] 9.92 µM
not listed: [13] | [18] | [19] | [20]
inactive: all other assays above

Clc1nc(Cl)nc(Nc2ccccc2Cl)n1
not listed: [14] | [15] | [20]
inactive: all other assays above

CNC(=O)Oc1cccc2ccccc12
active: [9] 50 µM
not listed: [13] | [19] | [20]
inactive: all other assays above

CCCC(=NOCC)C1=C(O)CC(CC(C)SCC)CC1=O (stereo not drawn)
active: [9] 50.2 µM
not listed: [13] | [14] | [17] | [18] | [20]
inactive: all other assays above

COCC(C)N(C(=O)CCl)c1c(C)csc1C (stereo not drawn)
active: [9] 22.2 µM
not listed: [14] | [20]
inactive: all other assays above

CS(=O)(=O)c1cc(C(F)(F)F)ccc1C(=O)c1cnoc1C1CC1
not listed: [14] | [15] | [17] | [19] | [20]
inactive: all other assays above

Clc1cccc(C(Cl)(Cl)Cl)n1
active: [9] 50 µM
not listed: [19] | [20]
inactive: all other assays above

CC(C)N1C(=O)c2ccccc2NS1(=O)=O
not listed: [19] | [20]
inactive: all other assays above

Cc1cc(C)nc(Nc2ccccc2)n1
active: [9] 68.6 µM
not listed: [14] | [19] | [20]
inactive: all other assays above

CSC(=O)c1c(C(F)F)nc(C(F)(F)F)c(C(=O)SC)c1CC(C)C
active: [9] 11.7 µM | [12] 78.7 µM
not listed: [14]
inactive: all other assays above

O=C(O)c1c(Cl)ccc2cc(Cl)cnc12
inactive: [1] | [2] | [3] | [4] | [5] | [6] | [7] | [9] | [10] | [11] | [12]

CC(C)NC(=O)N1CC(=O)N(c2cc(Cl)cc(Cl)c2)C1=O
active: [1] 15.6 µM | [2] 13.1 µM | [7] 50 µM | [9] 4.3 µM | [11] 14.8 µM
not listed: [19]
inactive: all other assays above

N#CN=C1SCCN1Cc1ccc(Cl)nc1
not listed: [13] | [16] | [18] | [19] | [20]
inactive: all other assays above
